In the supplement of paper PMC9950053:
Where a name gives a salt, the structure may show the parent alone.

Test system: Danio rerio larvae (5 dpf)
Test: combined upward orientation toward moving lines (periods 7-14) minus DMSO control (percentage points); higher = more orientation with moving lines than DMSO larvae
Details: 10 µM; exposure time: 3 h pre-incubation + 3 h imaging
Description: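 Wild-type 5 dpf zebrafish larvae (n=48 per drug, 96-well plates, 28.5 °C) were exposed to Tocris FDA-approved library compounds at 10 µM (0.1% DMSO) for 3 h before and 3 h during imaging. Images were taken every 6 s during visual and acoustic stimuli, and larvae were tracked with Z-LaP Tracker. Each measure is the treated-group mean minus the DMSO control mean (n=844), in percentage points. This mapping covers compounds with 5-character plate codes.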

Compound	combined upward orientation toward moving lines
COc1ccc(C(CN(C)C)C2(O)CCCCC2)cc1 (stereo unspecified) [Venlafaxine hydrochloride]	0.349
